# Measured values as given in PubChem BioAssay AID431 (Sanford-Burnham Center for Chemical Genomics, 2006).
# In all, about 63,000 compounds went through this assay and about 1,100 (1.7%) were called active. The entries come from a sample that favours actives as a whole. Entries with a potency or affinity are not part of this list. Unmarked numbers belong to inactive results.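 How the source made its calls: active means compounds whose percent cytotoxicity in the single-dose primary screen, scaled between solvent and toxic-drug controls, exceeds 50; inactive means the rest.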
# Test: cytotoxicity in KRAS-transformed pancreatic duct cells, primary screen, cell-based, fluorescence, HTS (AID 431);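 further: 0% = DMSO solvent wells and 100% = doxorubicin-treated wells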
# Details: HPDE-C7K KRASV12 cells, Alamar Blue viability, 48 h; at 10 µM; hits give high values
row,Compound,cytotoxicity
1,CCCCOc1ccc(OCCCC)c2c1NC1(N2)C(=O)N(C(C)=O)c2ccccc21,59.6% (active)
2,C/C=C/Cn1c(SCc2ccccc2)nc2c1c(=O)[nH]c(=O)n2C,1.2%
3,COc1ccc(-c2nnnn2CCc2ccccc2)cc1,-2.2%
4,O=C(O)CSC1CC(=O)N(c2cccc(Cl)c2)C1=O (stereo not given),-10.2%
5,O=C(CCN1CCN(c2ccccc2F)CC1)Nc1ccccc1F,-5.4%
6,CC(/C=C/c1ccccc1)=N/O,-7.4%
7,CC(C)(C)NS(=O)(=O)c1ccc2nc(NC(=O)Cc3cccs3)sc2c1,73.1% (active)
8,Cc1ccc(S(=O)(=O)N2CCCCC2)cc1C(=O)c1nccn1C,-13.8%
9,O=S(=O)(Nc1ccc2oc(-c3ccccc3)nc2c1)c1ccccc1,15.5%
10,Nc1cccc(-c2nc3ccc(N)cc3s2)c1,50.7% (active)
11,Cc1ccc(Nc2cccccc2=O)cc1,-1.6%
12,CCOC(=O)c1[nH]c2c(c1C)C(=O)CC(c1ccc(F)cc1)C2 (stereo not given),58.4% (active)
13,Oc1ccc(Nc2nc(N3CCCC3)c3ccccc3n2)cc1,94.4% (active)
14,COCCCNC(=O)CCn1c(=O)c2ccccc2n(CC(=O)Nc2ccccc2C)c1=O,1.7%
15,O=C(CSc1nnc(-c2ccco2)c(-c2ccco2)n1)Nc1ccccc1,1.2%
16,COCCn1c(SCC(=O)Nc2nc(C)c(Cl)cc2Cl)nc2ccccc21,-6.8%
17,O=C(Cn1ncc2c(=O)oc3ccccc3c21)N1CCN(C(=O)c2ccco2)CC1,0.4%
18,CC(=O)Oc1ccc2cc(-c3nc4ccccc4n3C)c(=O)oc2c1,-1.4%
19,CCOC(=O)c1[nH]c2ccc(F)cc2c1NC(=O)CN1CCN(C/C=C/c2ccccc2)CC1,65% (active)
20,CC(=O)Nc1cccc(NC(=O)c2ccco2)c1,-14%
21,CCOc1cc(CNc2ncnc3nc[nH]c23)ccc1OC,6.5%
22,N=c1n(CCN2CCCCC2)c2ccccc2n1CC(O)c1cccc(Br)c1 (stereo not given),59.4% (active)
23,COc1ccc(NC(=O)C2CCN(S(=O)(=O)c3ccc(C)cc3)CC2)cc1OC,-26.5%
24,CCCCCCOC(=O)C(C#N)c1nc2ccccc2nc1N1CCN(CC)CC1 (stereo not given),5.9%
25,Cc1nnc2sc(-c3csc4c3CCCC4)nn12,3.5%

row,Compound,cytotoxicity
1,CC(=O)Nc1ccc(S(=O)(=O)N2CCC(c3nc4ccccc4[nH]3)CC2)cc1,10.6%
2,CCCCCc1c(C)nc(Nc2nc(C)c3cc(OC)ccc3n2)[nH]c1=O,9.7%
3,CSc1nc(NCc2ccco2)c2c3c(sc2n1)CN(C)CC3,-5.3%
4,COc1ccc(N2CCN(C(=O)c3ccc4c(c3)OCO4)CC2)cc1,17%
5,CCCCn1c(=O)cc(O)c2ccccc21,-12.7%
6,CC(C)C(=O)NC(c1ccco1)c1ccc2cccnc2c1O (stereo not given),-36.3%
7,CCOc1ccc(C2CC(c3ccc(OC)cc3)n3ncnc3N2)cc1 (stereo not given),-6.4%
8,CCCC(=O)c1ccc(N2CCN(C(=O)c3ccc(Br)cc3)CC2)c(F)c1,-6.7%
9,CN(Cc1ccccc1)C(=O)C1CCN(Cc2ccc(F)cc2)CC1,8.6%
10,Cc1cc(NC(=O)CSc2nc3c(c(=O)n2-c2ccccc2)SC(C)C3)no1 (stereo not given),5.9%
11,Cc1ccc(C(=O)CSC2=C(C#N)C(c3ccco3)C3=C(CCCC3=O)N2)cc1 (stereo not given),77.3% (active)
12,Cc1ccc(C2C3=C(CC(C)(C)CC3=O)NC3=C2C(=O)CC(C)(C)C3)o1,-0.9%
13,COc1ccc(Nc2nc(-c3sc(N)nc3C)cs2)cc1,58% (active)
14,COc1ccc(O)c(-c2[nH]ncc2C(=O)c2ccccc2C)c1,2.7%
15,CCOC(=O)c1[nH]c2c(c1C)C(=O)CC(c1ccco1)C2 (stereo not given),59.2% (active)
16,COc1ccccc1-c1nnc(SCC(=O)Nc2c(Cl)cccc2Cl)o1,-1%
17,CCN1CCN(Cc2nc(N)nc(Nc3ccc(C)c(C)c3)n2)CC1,-24.7%
18,On1cnnc1-c1ccccc1,-12.7%
19,COC(=O)c1cc(N2C(=O)C3C(C2=O)C2(C)C=CC3(C)O2)ccc1Cl (stereo not given),8%
20,CCOc1ccc(C(=O)N2CCN=C2SC)cc1OCC,-3.5%
21,CCC(=O)N/C=C/n1cnc2cc(C(F)(F)F)ccc21,15.3%
22,CNc1oc(Cc2cccc3ccccc23)nc1C#N,14.7%
23,CC(=O)Nc1ccc(S(=O)(=O)c2ccc(N)cc2)cc1N,-5.2%
24,Oc1ccc(Nc2nc(NCC3CCCO3)c3ccccc3n2)cc1 (stereo not given),46.8%
25,CCCC(=O)Nc1cc(-c2nn(C)c(=O)c3ccccc23)ccc1N1CCCCC1,-4.5%
